Measurements as given in PubChem BioAssay.
Calls of active or inactive are those of the source. How the calls were made is not given here.

biological target: Pantothenate synthetase (Mycobacterium tuberculosis (strain ATCC 25618 / H37Rv)) (UniProt P9WIL5); assay: Coupled enzyme confirmation of inhibitors against recombinant Mtb PanC (AID 375); settings: coupled enzyme assay; at 10 µM, hits give high values;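 further: 0% = full reaction with vehicle and 100% = no enzyme background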
Sequence (P9WIL5 whole entry, looked up): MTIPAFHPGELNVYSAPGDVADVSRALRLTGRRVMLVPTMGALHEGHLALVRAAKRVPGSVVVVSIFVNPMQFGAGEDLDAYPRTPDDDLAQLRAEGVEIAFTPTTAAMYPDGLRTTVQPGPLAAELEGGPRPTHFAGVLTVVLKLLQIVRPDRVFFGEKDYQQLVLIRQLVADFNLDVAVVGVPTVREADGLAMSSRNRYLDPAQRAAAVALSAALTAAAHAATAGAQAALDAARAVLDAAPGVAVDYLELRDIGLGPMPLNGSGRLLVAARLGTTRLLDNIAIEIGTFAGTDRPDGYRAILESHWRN

Compound | inhibition
CCOC(=O)c1c(NCc2ccc3c(c2)OCO3)c2ccccc2[nH]c1=O | 0% (inactive)
COC(=O)c1sc2ccccc2c1NC(=O)c1cccs1 | 2% (inactive)
Cc1ccnc(SCCn2c(N3CCCCC3)nc3c2c(=O)n(C)c(=O)n3C)n1 | 0% (inactive)
C1CCc2nnc(-c3nnc4n3CCCCC4)n2CC1 | 10% (inactive)
Cc1ccc(-c2nnc(-c3ccc(Br)cc3)o2)o1 | 0% (inactive)
O=C(NCc1ccco1)c1cnn2c(C(F)(F)F)cc(-c3ccco3)nc12 | 4% (inactive)
O=C(COc1ccccc1)NCC(c1cccs1)N1CCOCC1 (configuration not stated) | 4% (inactive)
COc1ccc(NC(=O)CCc2ccccc2)cc1NC(=O)c1ccco1 | 9% (inactive)
OC(CCN1CCCCC1)(c1ccccc1)C1CCCCC1 (configuration not stated) | 0% (inactive)
O=C(CCSc1ccccc1)Nc1ccc(S(=O)(=O)N2CCOCC2)cc1 | 7% (inactive)
CCC(c1nnnn1CCOC)N(Cc1ccc(C)cc1)Cc1cc2cc(OC)ccc2[nH]c1=O (configuration not stated) | 0% (inactive)
O=C(CCCSc1nc2ccccc2s1)NC1=NCCS1 | 0% (inactive)
O=C(COc1ccc(F)cc1Br)N1CCc2ccccc21 | 10% (inactive)
CC(O)CN(Cc1cccc(Cl)c1)CC(C)O (configuration not stated) | 5% (inactive)
CC(C)(C)N=C1NC(=NC(C)(C)C)c2ccccc21 | 0% (inactive)
COC(=O)c1ccccc1NC(=O)CSc1nc2c(c(=O)n(C)c(=O)n2C)n1C | 3% (inactive)
CCOC(=O)N1CCN(C(=O)COc2ccc(S(=O)(=O)NC3CCCCC3)cc2C)CC1 | 2% (inactive)
